Screening results (PubChem)
Rows were chosen to be rich in hits. Some 2.9% of all compounds tested hit in one or more screens of this group.
PAFAH1B3 FP inh = inhibitors of human PAFAH1B3. Q15102. recombinant PAFAH1B3, FP-rhodamine probe, fluorescence polarization. inhibition, % at 3.39 µM. 0.28% of 340,000 active. AID 492972;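 active means inhibition above the screen-wide average of all tested compounds plus 3 SD, cut at about 25% in these data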;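 further: 0% = enzyme with DMSO only and 100% = wells lacking PAFAH1B3 protein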
pPAFAH FP inh = pPAFAH (human) enzyme inhibition. recombinant pPAFAH, FP-rhodamine probe fluorescence polarization. 1.5% of 330,000 active. AID 463082. inhibition, % at 3.39 µM. Q13093;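 active means inhibition above the mean inhibition across the screen plus 3 SD, cut at about 25% in these data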;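 further: inhibitors block binding of the rhodamine activity-based probe so polarization drops; 0% = enzyme with DMSO and 100% = wells lacking pPAFAH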
Fam108B inh = blocks mouse Fam108B hydrolase in RBBP9 counter-screen; recombinant Fam108B, FP-Rh probe fluorescence polarization; inhibition, % at 9.51 µM; 0.33% of 300,000 active; AID 1947;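 active means inhibition above the screen mean inhibition plus 3 SD, computed separately per campaign, cut at about 18% in these data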;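 further: inhibitors lower polarization as less probe binds the enzyme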
PME-1 inh = blocks human protein phosphatase methylesterase 1; inhibition, % at 5.9 µM; recombinant PME-1, FP-Rh probe fluorescence polarization; 0.53% of 320,000 active; AID 2130;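 active means inhibition above the campaign mean of all compounds plus 3 SD, cut at about 26% in these data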;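 further: competitive labeling of PME-1 active site by serine hydrolase directed probe; 0% = PME-1 with DMSO and 100% = wells lacking PME-1 enzyme; inhibitors block probe labeling so polarization falls and inhibition rises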
Target sequence (Q9Y570 whole entry, looked up): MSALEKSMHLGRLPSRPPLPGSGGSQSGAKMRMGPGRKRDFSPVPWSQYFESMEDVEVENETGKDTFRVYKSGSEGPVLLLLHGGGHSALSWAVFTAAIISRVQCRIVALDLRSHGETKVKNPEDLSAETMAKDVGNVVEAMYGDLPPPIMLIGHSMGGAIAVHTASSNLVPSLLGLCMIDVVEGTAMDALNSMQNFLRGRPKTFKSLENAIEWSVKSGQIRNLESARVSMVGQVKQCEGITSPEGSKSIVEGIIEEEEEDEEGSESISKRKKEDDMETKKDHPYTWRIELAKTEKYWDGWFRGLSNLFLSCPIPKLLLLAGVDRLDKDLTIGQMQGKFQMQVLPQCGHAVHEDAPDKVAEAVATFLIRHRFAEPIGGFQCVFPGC
PAFAH2 inh = inhibitors of human PAFAH2. 0.99% of 340,000 active. recombinant PAFAH2, FP-rhodamine activity probe, fluorescence polarization. AID 492956. inhibition, % at 3.39 µM;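 active means inhibition above the mean over all tested compounds plus 3 SD, cut at about 30% in these data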;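 further: inhibitors block probe labeling of enzyme so polarization drops; 0% = enzyme with DMSO and 100% = wells lacking PAFAH2 protein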
PAFAH1B2 FP inh = blocks human PAF acetylhydrolase 1b catalytic subunit 2; 1.2% of 340,000 active; recombinant PAFAH1B2, FP-rhodamine activity probe, fluorescence polarization; AID 492953; inhibition, % at 3.39 µM; P68402;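 active means inhibition above the mean of all tested compounds plus 3 SD, cut at about 24% in these data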;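 further: 0% = enzyme with DMSO and 100% = wells lacking PAFAH1B2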
Target sequence (P68402 whole entry, looked up): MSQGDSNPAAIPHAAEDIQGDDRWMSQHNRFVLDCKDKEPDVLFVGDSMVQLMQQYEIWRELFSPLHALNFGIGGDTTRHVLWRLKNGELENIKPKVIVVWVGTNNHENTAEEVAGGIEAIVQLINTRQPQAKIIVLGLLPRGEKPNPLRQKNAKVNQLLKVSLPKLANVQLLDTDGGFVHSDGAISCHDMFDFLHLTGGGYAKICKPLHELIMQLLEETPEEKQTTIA
An asterisk follows results filed as active; . = not tested or not shown.

SMILES	PAFAH1B3 FP inh	pPAFAH FP inh	Fam108B inh	PME-1 inh	PAFAH2 inh	PAFAH1B2 FP inh
CC(=O)c1c(C(C)=O)c(C)n(-c2ccc(C(=O)O)cc2)c1C	5.4	-1.0	-2.8	7.1	-4.6	1.6
CC1CN(CCS(=O)(=O)c2cc(Cl)ccc2Cl)CC(C)O1 (stereo not drawn)	-0.8	3.0	1.6	1.6	-15.2	8.2
Cc1ccc(NC(=O)COC(=O)Cc2csc(-c3cccc(F)c3)n2)cc1C	8.1	26.8*	-7.8	-7.0	2.0	19.6
CCOC(=O)CSc1nnc(NC(=O)CN2CCN(C=O)CC2)s1	4.3	3.4	6.6	-3.9	1.5	52.0*
Clc1cc(Sc2ccc(Br)cc2)nnc1-c1ccccc1	-2.0	4.7	-5.3	4.2	-1.9	0.6
CCOc1ccc(CNc2ccc(N3CCCC3)cc2)cc1	6.2	32.9*	1.9	2.2	1.2	4.4
COc1ccc(N(CC(=O)NCCSc2ccc(C)cc2)S(=O)(=O)c2ccccc2)c(OC)c1	5.8	7.5	-1.0	-1.2	-17.7	26.6*
CCc1cc(C(=O)N2CCCC(C(=O)c3cccc(OC(C)C)c3)C2)n(C)n1 (stereo not drawn)	7.5	1.9	-3.4	9.5	4.1	9.3
O=C(N1CCOCC1)C1(c2ccccc2)CCCCC1	9.7	4.7	3.3	4.5	7.0	28.2*
CCc1cc2cc(C)ccc2nc1SCC(=O)NC1CCCC1	5.8	30.3*	-7.6	-3.3	-22.2	4.1
C[C@H](CO)N1C[C@H](C)[C@@H](CN(C)C(=O)Nc2ccc(C(F)(F)F)cc2)Oc2ccc(NC(=O)Nc3ccc(C(F)(F)F)cc3)cc2C1=O	-65.5	-32.8	.	.	-52.0	-34.1
Cc1ccc(C)c(NC(=O)CN(C)C(=O)CC2OC(=O)c3ccccc32)c1 (stereo not drawn)	-1.6	-0.7	.	.	3.1	6.8
O=C(Nc1ccc(-c2csc(Nc3ccccc3)n2)cc1)c1ccccc1	7.8	10.7	4.8	6.8	-0.9	3.5
O=C(Nc1ccccc1)OCCOc1ccccc1Br	8.7	.	.	.	0.7	4.0
CNC(=O)Cn1ncc2c(C)n(Cc3ccc(C)cc3)c(C)c2c1=O	8.5	4.1	-1.5	1.4	7.7	5.1
COc1ccc(/C=N/Nc2nc(N)cc(Cl)n2)cc1OC	-0.5	1.1	1.8	2.6	-0.6	1.5
C[C@@H]1O[C@@H](OC[C@H]2O[C@@H](Oc3cc(O)c4c(=O)cc(-c5ccc(O)c(O)c5)oc4c3)[C@H](O)[C@@H](O)[C@@H]2O)[C@H](O)[C@H](O)[C@H]1O	87.1*	15.3	.	.	23.0	75.3*
Cc1ccccc1N(CC(=O)NCCSCc1ccccc1)S(C)(=O)=O	-1.0	7.7	0.9	2.3	5.7	2.7
O=C(OCC(=O)N1CCN(S(=O)(=O)c2ccc(Cl)cc2)CC1)c1ccc([N+](=O)[O-])o1	14.0	0.6	0.1	1.8	-0.3	15.0
CC(=O)Cc1cc(O)c2ccccc2c1OC(=O)c1ccc(Br)cc1	2.8	4.2	2.4	27.6*	7.0	3.4
Cc1ccc(/C=C/C2=NN(Cc3ccccc3)C(=O)CC2)cc1	-2.0	4.1	-0.4	0.0	6.4	3.2
O=S(=O)(Nc1ccc(Cc2ccncc2)cc1)c1ccc(Cl)s1	3.6	13.1	0.9	11.8	5.3	12.1
Cn1c(CCN2CCCC2)nc2cc(NS(=O)(=O)c3ccc(Cl)cc3)ccc21	2.3	10.4	-4.9	2.5	4.8	28.1*
COCCn1c(SCC(=O)Nc2cccnc2Cl)nc2ccccc2c1=O	2.3	5.9	.	-3.7	-16.6	6.3
Cc1ccc(S(=O)(=O)N2CCC(=O)N(CCOCc3ccc(C(F)(F)F)cc3)CC2)cc1	6.6	30.5*	1.8	4.5	8.3	16.1
SMILES	PAFAH1B3 FP inh	pPAFAH FP inh	Fam108B inh	PME-1 inh	PAFAH2 inh	PAFAH1B2 FP inh
O=C(Nc1ccccc1)c1cccc(C(=O)Nc2ccccc2)n1	16.1	-1.9	-0.3	0.3	-4.5	1.3
C(=N\N(c1ccccc1)c1ccccc1)/c1ccccn1	4.2	3.8	2.2	5.3	-0.3	1.5
COC(=O)c1cc(-c2cccs2)nn1-c1ccccc1	-1.5	5.0	0.2	3.5	-0.7	4.9
N#CCC(=O)Nc1sc2c(c1C(N)=O)CCCC2	3.2	32.7*	-2.1	3.3	-4.5	-0.5
CN(C)c1ccsc1C(=O)NNS(=O)(=O)c1ccc(Cl)cc1	2.3	-1.3	-2.8	-6.9	1.8	31.7*
O=C(O)c1cc(-n2nnnc2SCc2ccc([N+](=O)[O-])cc2)ccc1Cl	4.5	6.9	0.6	5.3	3.9	26.2*
Fc1cccc2sc(Nc3nnc(-c4ccccc4)o3)nc12	1.3	24.9*	13.7	27.5*	33.4*	11.8
CCOc1ccc(OCC(=O)Nc2ccc(N3CCCCC3)cc2)cc1	10.1	6.2	1.7	-1.4	1.8	11.5
CN(C)S(=O)(=O)c1cccc(C(=O)Nc2cc(Cl)ccc2O)c1	-2.9	4.0	3.9	-11.4	-3.3	24.4*
CNS(=O)(=O)c1cccc(C(=O)OCC(=O)Nc2ccc(Cl)cc2F)c1	0.5	-0.1	7.6	1.4	28.8	1.8
COc1ccc(-c2noc(CSc3ccccc3)n2)cc1OC	7.0	14.4	-1.6	-3.0	7.2	24.4*
O=C1NC(=S)N/C1=C/c1cccn1-c1ccc([N+](=O)[O-])cc1	4.8	32.1*	-0.5	1.7	1.4	8.8
C=CCN(c1ccccc1)S(=O)(=O)c1cccc(C(=O)Nc2nnc(SCC)s2)c1	-0.4	34.5*	-2.0	-2.3	3.7	10.9
Cc1ccc(C(=O)ON=C2CCN(c3ccc([N+](=O)[O-])cc3)CC2)cc1	5.7	8.0	-3.9	-0.3	76.7*	2.6
Oc1ccc(/C=N/N(c2ccccc2)c2ccccc2)cc1O	3.8	68.9*	-1.8	-5.1	-4.8	1.3
Cn1cnc(S(=O)(=O)N2CCN(c3ccc(Cl)cc3)CC2)c1	13.4	-0.5	2.1	-6.4	1.5	28.4*
O=C(O)C1CCN(S(=O)(=O)c2cccc3nonc23)CC1	6.5	7.2	1.8	-4.2	-4.1	1.5
O=C(Nc1ccc(-c2cnco2)cc1)c1ccc(Cl)cc1	.	28.5*	-3.7	-7.9	.	.
COc1ccc(NC(=O)CSc2nc(C)c3c(c2C#N)CCCC3)cc1	13.0	1.8	-0.1	2.2	4.7	5.2
Cc1ccc(C(=O)c2ccccc2C(=O)OCC(=O)NCCc2ccccc2)cc1	5.1	3.9	4.6	2.9	9.2	7.2
O=c1[nH]c(S)c(/C=C2\C=Nc3ccccc32)s1	.	24.6*	17.8	5.1	.	.
Nc1c(C(=O)NCc2ccco2)sc2nc3c(cc12)C(=O)CCC3	-6.6	28.2*	11.9	2.0	1.4	2.0
CCC(C)c1ccccc1NC(=O)COc1ccc(-n2cnnn2)cc1 (stereo not drawn)	-5.4	5.2	.	0.7	-1.3	0.9
